An excerpt weighted towards active compounds, which were near 4.1% of everything screened.
UGM FP inh: Mtb UDP-galactopyranose mutase inhibition. purified UGM, fluorescence polarization probe displacement. inhibition, % at 10 µM. 320,000 tested, 0.06% active. AID 504406; in the data active = inhibition above about 10%, passing the limit was not always enough
Mtb FBA inh: inhibitors of M. tuberculosis fructose-bisphosphate aldolase | AID 588726 | P9WQA3 | 360,000 tested, 2.3% active | purified M. tuberculosis FBA, fluorescence read-out | inhibition, % at 1 µM
RecA intein inh: inhibitors of M. tuberculosis RecA intein splicing | 290,000 tested, 0.75% active | inhibition, % (concentration not given with the values) | P9WHJ3 | cell-free RecA intein splicing, fluorescence; in the data active = inhibition above about 30%
Target sequence (P9WHJ3 whole entry, looked up): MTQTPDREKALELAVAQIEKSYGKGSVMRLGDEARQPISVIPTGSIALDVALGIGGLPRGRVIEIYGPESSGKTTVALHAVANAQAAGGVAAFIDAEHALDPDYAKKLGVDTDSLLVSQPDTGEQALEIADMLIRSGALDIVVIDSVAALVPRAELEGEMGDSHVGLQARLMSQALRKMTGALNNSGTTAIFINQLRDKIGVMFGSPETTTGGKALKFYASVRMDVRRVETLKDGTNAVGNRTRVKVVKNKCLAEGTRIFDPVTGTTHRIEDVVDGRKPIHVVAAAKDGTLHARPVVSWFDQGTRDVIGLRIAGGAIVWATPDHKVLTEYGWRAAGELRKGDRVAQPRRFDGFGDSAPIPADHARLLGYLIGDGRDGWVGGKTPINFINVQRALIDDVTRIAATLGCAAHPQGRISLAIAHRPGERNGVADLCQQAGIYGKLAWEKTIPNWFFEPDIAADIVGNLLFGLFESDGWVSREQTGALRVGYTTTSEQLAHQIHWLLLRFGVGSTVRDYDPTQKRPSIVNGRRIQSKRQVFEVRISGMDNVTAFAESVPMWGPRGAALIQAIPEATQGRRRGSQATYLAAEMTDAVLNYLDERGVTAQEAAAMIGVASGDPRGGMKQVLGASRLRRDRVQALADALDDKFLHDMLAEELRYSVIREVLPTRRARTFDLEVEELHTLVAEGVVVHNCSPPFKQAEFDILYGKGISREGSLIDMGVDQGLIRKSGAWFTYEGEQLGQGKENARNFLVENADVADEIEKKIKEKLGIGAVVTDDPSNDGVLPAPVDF
Rv3671c inh: inhibitors of M. tuberculosis serine protease Rv3671c | P9WHR9 | inhibition, % at 5.96 µM | 320,000 tested, 0.048% active | AID 2606; in the data active = inhibition above about 38%;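 note: extracellular domain of Rv3671c used as enzyme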
Vc quorum ag: induces V. cholerae light production without autoinducers. V. cholerae BH1578 lux reporter, luminescence, 6 h. activation, % at 18.7 µM. 350,000 tested, 0.16% active; in the data active = activation mostly above about 9.7%, no sharp cut-off
GDH-TPI counter-1: GDH-TPI coupled enzyme inhibition counter-screen | GDH-TPI coupled enzyme counterscreen, NADH absorbance | inhibition, % at 4.8 µM | 360,000 tested, 1.2% active | AID 588335; in the data active = inhibition above about 30%
Mtb FBA inh conf: Mtb FBA inhibition, confirmed | 5,600 tested, 78% active | purified M. tuberculosis FBA, fluorescence read-out | inhibition, % at 1 µM | shares compounds with Mtb FBA inh
GDH-TPI counter-2: GDH-TPI inhibition counter-screen for FBA inhibitors | inhibition, % at 1 µM | 5,600 tested, 81% active | AID 652141 | GDH-TPI coupled enzyme counterscreen, fluorescence | shares compounds with Mtb FBA inh; in the data active = inhibition above about 10%
Of the large screens only hits and unclear results are named; the others gave an inactive call (follow-up assays come after a bar, where shown). Cut-off read from the data, not from the text of the source, unless noted: active = inhibition above about 27%; inactive = the rest.

COc1cccc(NC(=O)CN(C)C(=O)c2cc(-c3ccco3)nc3ccccc23)c1	Mtb FBA inh 69.4 (no result: UGM FP inh) | Mtb FBA inh conf inactive | GDH-TPI counter-2 inactive
COCCN(CCOC)c1cc(C)c(C#N)c2nc3ccccc3n12	Mtb FBA inh 38.6 | Mtb FBA inh conf 43.2 | GDH-TPI counter-2 41.0
COCCn1c(=S)[nH]c2cc(C(=O)N3CCc4ccccc4C3)ccc2c1=O	none
CN(CCOc1ccc(Cl)cc1)C(=O)c1cc(-c2ccco2)nc2ccccc12	Mtb FBA inh 36.5 | Mtb FBA inh conf 173.9 | GDH-TPI counter-2 127.2
Cc1cccnc1NC(=S)NC(=O)/C=C/c1ccco1	none
COc1ccc(-n2c(SC(C)C(=O)Nc3ccc(NC(C)=O)cc3)nc3ccccc3c2=O)cc1OC (stereo unspecified)	none
Cc1c(C)c2c(OCC(=O)NCc3ccncc3)cc3c(c2oc1=O)CCC(C)(C)O3	Mtb FBA inh 30.6 | Mtb FBA inh conf active | GDH-TPI counter-2 active
COc1ccc(-c2csc3ncnc(N4CCN(S(=O)(=O)c5ccc(C(C)=O)cc5)CC4)c23)cc1	none
CCOc1ccc2nc(SCC(=O)Nc3cc(C)on3)c(C)cc2c1	none (no result: RecA intein inh)
N#Cc1ccc(NC(=S)NC(=O)C2CC2)cc1	none (no result: UGM FP inh, RecA intein inh, Rv3671c inh)
CCCc1cc(=O)oc2cc(C)cc(OCC(=O)O)c12	Mtb FBA inh 97 | Mtb FBA inh conf 144 | GDH-TPI counter-2 109
CCN(CC)CCNc1cc(C)c(C#N)c2nc3ccccc3n12	Mtb FBA inh 86.0 | Mtb FBA inh conf inactive | GDH-TPI counter-2 16.5
O=C(N/N=C/c1ccc2c(c1)OCCO2)c1ccncc1	none
c1cncc(CNc2cccc(-c3nc4ccccc4[nH]3)c2)c1	Mtb FBA inh 48 | Mtb FBA inh conf inactive | GDH-TPI counter-2 inactive
CC[C@@H]1C(c2cccc(C)c2)=NN(c2ccccc2)[C@H]1C(=O)N1CCOC1=O	none (no result: UGM FP inh, RecA intein inh, Rv3671c inh)
Cc1c(O)ccc2c(CN3CCOCC3)cc(=O)oc12	Mtb FBA inh 71 | Mtb FBA inh conf 46 | GDH-TPI counter-2 38
Cc1ccc(S(=O)(=O)c2cc3c(=O)n4ccccc4nc3n(CCc3ccccc3)c2=N)cc1	none
COc1cccc(-c2nc(-c3ccc4c(c3)-c3ccccc3S4(=O)=O)c(-c3ccccc3)[nH]2)c1OC	Mtb FBA inh 31 | Mtb FBA inh conf inactive | GDH-TPI counter-2 inactive
O=S(=O)(Nc1cccc2ccccc12)c1ccccc1F	none
O=C(NCc1cccnc1)c1ccc(-c2ccc(Cl)cc2)o1	Mtb FBA inh 28.6 | Mtb FBA inh conf 113.4 | GDH-TPI counter-2 103.5
CC(C)N(C(=O)COC(=O)c1cc(Cl)cc(Cl)c1N)C(C)C	Mtb FBA inh 80 | Mtb FBA inh conf inactive | GDH-TPI counter-2 inactive
Cc1ccc(C2=NOC3(CC(=O)N(c4ccc(C)cc4)C3=O)C2)cc1 (stereo unspecified)	Mtb FBA inh 29 (no result: RecA intein inh) | Mtb FBA inh conf 43 | GDH-TPI counter-2 38
COc1ccc(OC)c(/C=C/C(=O)OCC(=O)Nc2cccc(C(C)=O)c2)c1	none
CC1CCN(C(=O)COC(=O)c2cc(Cl)cc(Cl)c2N)CC1	Mtb FBA inh 81 | Mtb FBA inh conf 110 | GDH-TPI counter-2 90
N#CCCn1cc(C(N)=O)c(-c2cccs2)n1	Mtb FBA inh 29 | Mtb FBA inh conf 75 | GDH-TPI counter-2 63
O=Cc1cn(-c2ccccc2)nc1-c1ccc(F)cc1	none
Cc1onc(-c2ccccc2Cl)c1C(=O)Nc1nnc(-c2ccc(Br)cc2)s1	Mtb FBA inh 92.0, GDH-TPI counter-1 36.5 | Mtb FBA inh conf 118.6 | GDH-TPI counter-2 99.0
CCc1cc(=O)oc2cc(C)cc(OCC(=O)NCc3ccccn3)c12	Mtb FBA inh 84 | Mtb FBA inh conf 196 | GDH-TPI counter-2 144
CC(=O)NN1C(=O)c2ccccc2NC1c1ccccc1F (stereo unspecified)	Mtb FBA inh 33.9 | Mtb FBA inh conf 81.4 | GDH-TPI counter-2 50.9
Fc1ccc2cc(-c3ccccc3)ncc2c1	Mtb FBA inh 49 (no result: RecA intein inh) | Mtb FBA inh conf 88 | GDH-TPI counter-2 71
O=C(O)C(=O)/C(=C\c1cccc(Cl)c1)c1ccc2ccccc2n1	Mtb FBA inh 79 | Mtb FBA inh conf active | GDH-TPI counter-2 active
NS(=O)(=O)c1ccc(NC(=O)COC(=O)CCCN2C(=O)c3cccc4cccc(c34)C2=O)cc1	none (no result: RecA intein inh)
Cc1cc(N=Cc2c(O)n(-c3ccc4c(c3)OCO4)c(=O)c3ccccc23)ccn1	Mtb FBA inh 38 | Mtb FBA inh conf active | GDH-TPI counter-2 active
COc1ccc(/C=C/c2c(-c3ccc(OC)cc3)oc(=O)c3cc(OC)c(OC)cc23)cc1	none (no result: RecA intein inh)
Cc1ccc(NC2=C(Cl)C(=O)OC2OC(=O)c2ccco2)cc1 (stereo unspecified)	none
C/C(CC(=O)Nc1ccccn1)=N\NC(=O)C(=O)Nc1ccccc1C	none
COc1ccc(-c2nc3cccc(C)n3c2NCC2CCCO2)cc1O (stereo unspecified)	Mtb FBA inh 59 | Mtb FBA inh conf 134 | GDH-TPI counter-2 104
CC1(C)Cc2c(cnn2-c2ccc(F)cc2)C(NC(=O)C2=CC(=O)CC(C)(C)O2)C1 (stereo unspecified)	none (no result: UGM FP inh, RecA intein inh, Rv3671c inh)
CCOC(=O)c1c(-c2ccccc2)[nH]c2ccc(O)cc12	Mtb FBA inh 40 | Mtb FBA inh conf 55 | GDH-TPI counter-2 49
COc1ccc(-c2cc(C(=O)OCC(=O)N3CCOCC3)c3ccccc3n2)cc1	none (no result: RecA intein inh)
CCN(CC(=O)Nc1ccc(OC)cc1)C(=O)c1ccc2c(c1)NC(=O)CS2	none (no result: UGM FP inh, RecA intein inh, Rv3671c inh)
Clc1ccccc1-c1nnc(-c2ccc3c(c2)OCO3)o1	Mtb FBA inh 32.8 | Mtb FBA inh conf 92.7 | GDH-TPI counter-2 62.8
O=C(c1nc2nc(-c3ccccc3)cc(C(F)(F)F)n2n1)N1CCOCC1	none
Cc1sc2ncnc(SCC(=O)N3CCCC(C(F)(F)F)C3)c2c1C (stereo unspecified)	none
O=C1c2ccccc2NC(c2cccnc2)N1c1ccccc1F (stereo unspecified)	Mtb FBA inh 70.7 | Mtb FBA inh conf inactive | GDH-TPI counter-2 inactive
Cc1ccc(OC(C)C(=O)N2CC(=O)Nc3ccccc32)cc1 (stereo unspecified)	none
CC(=O)NN1C(=O)c2ccccc2NC1c1ccoc1 (stereo unspecified)	Mtb FBA inh 35.0 | Mtb FBA inh conf 38.1 | GDH-TPI counter-2 18.5
C/C(=N\N1CCN(Cc2ccc(Cl)cc2)CC1)c1ccc([N+](=O)[O-])cc1	none
CC(=O)Oc1ccc2c(C)cc(=O)[nH]c2c1	Mtb FBA inh 58 (no result: Vc quorum ag) | Mtb FBA inh conf inactive | GDH-TPI counter-2 inactive
Cc1ccc(OCC(=O)OC(C)C(=O)NC2CCCCC2C)cc1C (stereo unspecified)	none (no result: RecA intein inh)
Cc1cc(=O)oc2c3c(cc(OCC(=O)N[C@@H](CC(C)C)C(=O)O)c12)OC(C)(C)CC3	Mtb FBA inh 39.2 | Mtb FBA inh conf 39.3 | GDH-TPI counter-2 34.7
CCc1noc(C)c1C(=O)N1CCN(c2cccc(Cl)c2)CC1	none (no result: UGM FP inh, RecA intein inh, Rv3671c inh)
CCCCCCCCN=Cc1c(O)[nH]c(=O)[nH]c1=O	none
COc1cc(C2C(C#N)=C(N)Oc3n[nH]c(-c4ccncc4)c32)cc(OC)c1OC (stereo unspecified)	none
COCCCn1c(N)c(C(=O)Nc2ccccc2)c2nc3ccccc3nc21	none

Screening data as filed in PubChem BioAssay.
